From PubChem BioAssay (EPA / NIEHS)
Activity calls are given as the source filed them. The calls were made as follows: active = hit-call score of the fitted dose curve at least 0.9, where 1 is the maximum; inactive = score below 0.9.

Key:
Conditions in all cases: mRNA level, 48 h; actives raise or lower the signal
[1] = read-out: Insulin-like growth factor-binding protein 1 (IGFBP1), IGFBP1 (gene 3484); test: LTEA_HepaRG_IGFBP1: Life Technologies and Expression Analysis (LTEA) Assay for Insulin-like growth factor-binding protein 1 (IGFBP1) using HepaRG (AID 2283508)
Outline: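 HepaRG, 48 h, 8 conc. (max 100 uM, half-log), duplicates, 0.5% DMSO. Readout: TaqMan qRT-PCR, ACTB/GAPDH/POLR2A normalisation. Fit: bidirectional vs DMSO.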

[2] = read-out: Interleukin 6 (IL6), IL6 (gene 3569); test: LTEA_HepaRG_IL6: Life Technologies and Expression Analysis (LTEA) Assay for Interleukin 6 (IL6) using HepaRG (AID 2283509)
Outline: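 HepaRG cells exposed in duplicate for 48 h to eight half-log concentrations, top 100 uM, in 0.5% DMSO serum-free induction medium. mRNA measured by qRT-PCR, normalized to ACTB, GAPDH and POLR2A. Bidirectional fit versus DMSO.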

[3] = read-out: Interleukin 6 Receptor (IL6R), IL6R (gene 3570); test: LTEA_HepaRG_IL6R: Life Technologies and Expression Analysis (LTEA) Assay for Interleukin 6 Receptor (IL6R) using HepaRG (AID 2283510);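 as to AC50: TaqMan qRT-PCR signal normalized to ACTB GAPDH and POLR2A housekeeping genes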
Outline: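 Differentiated HepaRG cells, plated 48 h, then exposed in duplicate for 48 h in serum-free induction medium to 8 half-log concentrations (top 100 uM, 0.5% DMSO). IL6R mRNA measured by TaqMan qRT-PCR, normalized to ACTB/GAPDH/POLR2A; bidirectional fit vs DMSO.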

[4] = read-out: Potassium channel subfamily K member 1 (KCNK1), KCNK1 (gene 3775); test: LTEA_HepaRG_KCNK1: Life Technologies and Expression Analysis (LTEA) Assay for Potassium channel subfamily K member 1 (KCNK1) using HepaRG (AID 2283511)
Outline: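 Differentiated HepaRG cells, 48 h exposure in serum-free induction medium with 0.5% DMSO; 8 concentrations, half-log from 100 uM, duplicate. KCNK1 mRNA by qRT-PCR, normalized to ACTB, GAPDH, POLR2A; bidirectional fit vs DMSO.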

[5] = read-out: Keratin 19 (KRT19), KRT19 (gene 3880); test: LTEA_HepaRG_KRT19: Life Technologies and Expression Analysis (LTEA) Assay for Keratin 19 (KRT19) using HepaRG (AID 2283512)
Outline: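 Readout is qRT-PCR of KRT19 mRNA, normalized to ACTB, GAPDH and POLR2A, from HepaRG cells treated 48 h with eight-point half-log dilutions topping at 100 uM. Activity in either direction is scored relative to 0.5% DMSO vehicle.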

[6] = read-out: JUN Transcription Factor, JUN (gene 3725); test: LTEA_HepaRG_JUN: Life Technologies and Expression Analysis (LTEA) Assay for JUN Transcription Factor using HepaRG (AID 2283513)
Outline: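 HepaRG cells, 48 h post-plating, exposed 48 h in serum-free induction medium to 8-point half-log series (top 100 uM, 0.5% DMSO), duplicate; mRNA by qRT-PCR (TaqMan, Fluidigm), normalized to ACTB/GAPDH/POLR2A; bidirectional fit vs DMSO.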

[7] = read-out: Lipase C (LIPC), LIPC (gene 3990); test: LTEA_HepaRG_LIPC: Life Technologies and Expression Analysis (LTEA) Assay for Lipase C (LIPC) using HepaRG (AID 2283514)
Outline: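 HepaRG cells, 48 h after plating, treated in duplicate for 48 h in serum-free induction medium over 8 half-log concentrations from 100 uM, 0.5% DMSO. LIPC mRNA by TaqMan qRT-PCR normalized to ACTB/GAPDH/POLR2A; bidirectional fit versus DMSO.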

[8] = read-out: Lipoprotein lipase (LPL), LPL (gene 4023); test: LTEA_HepaRG_LPL: Life Technologies and Expression Analysis (LTEA) Assay for Lipoprotein lipase (LPL) using HepaRG (AID 2283515)
Outline: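 Differentiated HepaRG cells, plated 48 h, then exposed 48 h in serum-free induction medium to 8 concentrations (top 100 uM, half-log steps) in 0.5% DMSO, duplicate. LPL mRNA measured by qRT-PCR, normalized to ACTB, GAPDH and POLR2A.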

[9] = read-out: MicroRNA 122 (MIR122), gene 406906; test: LTEA_HepaRG_MIR122: Life Technologies and Expression Analysis (LTEA) Assay for MicroRNA 122 (MIR122) using HepaRG (AID 2283516); also: the transcript read is the microRNA miR-122
Outline: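 Differentiated human HepaRG cells in serum-free induction medium exposed 48 h to 8 half-log concentrations from 100 uM in 0.5% DMSO, duplicate. MIR122 quantified by Fluidigm TaqMan qRT-PCR, normalised to ACTB, GAPDH, POLR2A; fold change fitted bidirectionally versus DMSO.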

[10] = read-out: matrix metalloproteinase-10 (MMP10), MMP10 (gene 4319); test: LTEA_HepaRG_MMP10: Life Technologies and Expression Analysis (LTEA) Assay for matrix metalloproteinase-10 (MMP10) using HepaRG (AID 2283517)
Outline: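 Differentiated HepaRG cells in serum-free induction medium exposed 48 h in duplicate to 8-point half-log series up to 100 uM in 0.5% DMSO. mRNA quantified by qRT-PCR, normalised to ACTB, GAPDH, POLR2A; bidirectional fit versus DMSO.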

MYC, MYC (gene 4609) = test: LTEA_HepaRG_MYC: Life Technologies and Expression Analysis (LTEA) Assay for MYC using HepaRG (AID 2283518)
Outline: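 Expression changes were scored by TaqMan qRT-PCR with ACTB, GAPDH and POLR2A normalization. Cultures in serum-free induction medium received duplicate 8-point concentration series, highest 100 uM, for 48 h; DMSO (0.5%) served as baseline.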

[11] = read-out: matrix metalloproteinase-3 (MMP3), MMP3 (gene 4314); test: LTEA_HepaRG_MMP3: Life Technologies and Expression Analysis (LTEA) Assay for matrix metalloproteinase-3 (MMP3) using HepaRG (AID 2283519)
Outline: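 HepaRG cells (~100,000/well) in serum-free induction medium were dosed in duplicate for 48 h with an 8-point half-log series from 100 uM, 0.5% DMSO. MMP3 mRNA was quantified by Fluidigm TaqMan qRT-PCR, normalized to three housekeeping genes.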

[12] = read-out: Paternally Expressed 10 (PEG10), PEG10 (gene 23089); test: LTEA_HepaRG_PEG10: Life Technologies and Expression Analysis (LTEA) Assay for Paternally Expressed 10 (PEG10) using HepaRG (AID 2283520)
Outline: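 Differentiated HepaRG cells exposed 48 h in serum-free induction medium to eight half-log concentrations topping at 100 uM, 0.5% DMSO, in duplicate. PEG10 mRNA quantified by TaqMan qRT-PCR, normalized to ACTB, GAPDH and POLR2A; bidirectional fit versus DMSO.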

[13] = read-out: Nuclear factor NF-kappa-B p105 subunit (Homo sapiens) (UniProt P19838); test: LTEA_HepaRG_NFKB1: Life Technologies and Expression Analysis (LTEA) Assay for Nuclear Factor Kappa B Subunit 1 (NFKB1) using HepaRG (AID 2283521);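 also: TaqMan qRT-PCR transcript normalised to ACTB GAPDH and POLR2A housekeeping genes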
Outline: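 HepaRG, 48 h exposure; 8-pt half-log series from 100 uM in 0.5% DMSO; duplicates. Readout: NFKB1 mRNA by qRT-PCR (Fluidigm arrays), housekeeping-normalized. Gain/loss fit vs DMSO baseline.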

[14] = read-out: Protein phosphatase 2A (PPP2R4), PTPA (gene 5524); test: LTEA_HepaRG_PPP2R4: Life Technologies and Expression Analysis (LTEA) Assay for Protein phosphatase 2A (PPP2R4) using HepaRG (AID 2283522)
Outline: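 Differentiated human HepaRG cells in serum-free induction medium were exposed 48 h to 8 concentrations (top 100 µM, half-log steps, duplicate) in 0.5% DMSO. PPP2R4 mRNA was measured by TaqMan qRT-PCR, normalised to ACTB, GAPDH and POLR2A, and fitted bidirectionally versus DMSO.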

[15] = read-out: Phosphatase and tensin (PTEN), PTEN (gene 5728); test: LTEA_HepaRG_PTEN: Life Technologies and Expression Analysis (LTEA) Assay for Phosphatase and tensin (PTEN) using HepaRG (AID 2283523)
Outline: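 HepaRG cells, 48 h after plating, exposed in duplicate for 48 h in serum-free induction medium to 8 half-log concentrations up to 100 uM (0.5% DMSO). PTEN mRNA by qRT-PCR, normalized to ACTB, GAPDH, POLR2A; bidirectional fit versus DMSO.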

[16] = read-out: solute carrier (SLC22A1), SLC22A1 (gene 6580); test: LTEA_HepaRG_SLC22A1: Life Technologies and Expression Analysis (LTEA) Assay for solute carrier (SLC22A1) using HepaRG (AID 2283524)
Outline: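 Differentiated human HepaRG cells in serum-free induction medium, exposed 48 h in duplicate to 8-point half-log series from 100 µM top in 0.5% DMSO. SLC22A1 mRNA by TaqMan qRT-PCR normalized to ACTB, GAPDH, POLR2A; bidirectional fit versus DMSO.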

[17] = read-out: Pyruvate Dehydrogenase Kinase 4 (PDK4), PDK4 (gene 5166); test: LTEA_HepaRG_PDK4: Life Technologies and Expression Analysis (LTEA) Assay for Pyruvate Dehydrogenase Kinase 4 (PDK4) using HepaRG (AID 2283525)
Outline: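 HepaRG cells plated 48 h, then switched to serum-free induction medium and exposed in duplicate for 48 h to 8 half-log concentrations from 100 uM in 0.5% DMSO. PDK4 mRNA measured by qRT-PCR, normalized to ACTB, GAPDH and POLR2A; bidirectional fit versus DMSO.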

[18] = read-out: NAD(P)H dehydrogenase [quinone] 1 (NQO1), NQO1 (gene 1728); test: LTEA_HepaRG_NQO1: Life Technologies and Expression Analysis (LTEA) Assay for NAD(P)H dehydrogenase [quinone] 1 (NQO1) using HepaRG (AID 2283526)
Outline: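 Differentiated human HepaRG cells in serum-free induction medium, dosed in duplicate for 48 h at 8 half-log concentrations up to 100 uM in 0.5% DMSO. NQO1 mRNA by qRT-PCR normalized to ACTB, GAPDH, POLR2A; bidirectional fit versus DMSO baseline.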

[19] = read-out: Nuclear factor erythroid 2-related factor 2 (Homo sapiens) (UniProt Q16236); test: LTEA_HepaRG_NFE2L2: Life Technologies and Expression Analysis (LTEA) Assay for Nuclear factor erythroid 2-related factor 2 (NFE2L2) Transcription Factor using HepaRG (AID 2283527);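 also: TaqMan qRT-PCR transcript level normalised to ACTB GAPDH and POLR2A housekeeping genes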
Outline: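 Differentiated human HepaRG cells, serum-free induction medium, exposed 48 h in duplicate to eight half-log concentrations up to 100 uM in 0.5% DMSO. NFE2L2 mRNA by Fluidigm TaqMan qRT-PCR, normalised to ACTB, GAPDH, POLR2A; bidirectional change versus DMSO.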

Measured: AC50

Chain of Nuclear factor NF-kappa-B p105 subunit (Homo sapiens) (P19838 whole entry, looked up): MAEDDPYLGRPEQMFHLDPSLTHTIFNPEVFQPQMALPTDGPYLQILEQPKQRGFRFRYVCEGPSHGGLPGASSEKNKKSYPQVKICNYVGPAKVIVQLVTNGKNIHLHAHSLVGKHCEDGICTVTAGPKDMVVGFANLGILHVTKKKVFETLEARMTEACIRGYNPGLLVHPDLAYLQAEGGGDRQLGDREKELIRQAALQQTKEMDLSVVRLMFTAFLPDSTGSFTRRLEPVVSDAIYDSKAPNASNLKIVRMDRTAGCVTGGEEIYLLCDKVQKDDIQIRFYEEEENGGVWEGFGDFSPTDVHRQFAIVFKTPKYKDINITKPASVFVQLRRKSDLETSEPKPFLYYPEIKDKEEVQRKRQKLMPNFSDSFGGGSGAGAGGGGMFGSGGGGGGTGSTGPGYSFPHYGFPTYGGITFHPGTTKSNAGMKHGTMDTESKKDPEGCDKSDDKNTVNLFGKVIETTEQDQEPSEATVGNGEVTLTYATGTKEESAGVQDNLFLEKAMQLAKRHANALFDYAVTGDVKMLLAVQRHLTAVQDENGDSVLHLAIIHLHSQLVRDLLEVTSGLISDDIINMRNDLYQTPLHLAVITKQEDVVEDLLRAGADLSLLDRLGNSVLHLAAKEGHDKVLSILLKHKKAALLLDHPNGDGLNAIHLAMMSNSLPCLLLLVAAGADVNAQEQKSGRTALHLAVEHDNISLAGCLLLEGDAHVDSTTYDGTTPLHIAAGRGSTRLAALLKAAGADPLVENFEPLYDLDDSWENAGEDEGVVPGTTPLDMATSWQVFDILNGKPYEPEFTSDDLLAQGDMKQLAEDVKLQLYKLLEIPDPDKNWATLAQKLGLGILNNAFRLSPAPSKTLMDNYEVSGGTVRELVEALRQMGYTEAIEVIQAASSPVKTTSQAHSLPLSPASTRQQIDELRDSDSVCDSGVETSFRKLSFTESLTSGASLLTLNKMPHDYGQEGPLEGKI
Chain of Nuclear factor erythroid 2-related factor 2 (Homo sapiens) (Q16236 whole entry, looked up): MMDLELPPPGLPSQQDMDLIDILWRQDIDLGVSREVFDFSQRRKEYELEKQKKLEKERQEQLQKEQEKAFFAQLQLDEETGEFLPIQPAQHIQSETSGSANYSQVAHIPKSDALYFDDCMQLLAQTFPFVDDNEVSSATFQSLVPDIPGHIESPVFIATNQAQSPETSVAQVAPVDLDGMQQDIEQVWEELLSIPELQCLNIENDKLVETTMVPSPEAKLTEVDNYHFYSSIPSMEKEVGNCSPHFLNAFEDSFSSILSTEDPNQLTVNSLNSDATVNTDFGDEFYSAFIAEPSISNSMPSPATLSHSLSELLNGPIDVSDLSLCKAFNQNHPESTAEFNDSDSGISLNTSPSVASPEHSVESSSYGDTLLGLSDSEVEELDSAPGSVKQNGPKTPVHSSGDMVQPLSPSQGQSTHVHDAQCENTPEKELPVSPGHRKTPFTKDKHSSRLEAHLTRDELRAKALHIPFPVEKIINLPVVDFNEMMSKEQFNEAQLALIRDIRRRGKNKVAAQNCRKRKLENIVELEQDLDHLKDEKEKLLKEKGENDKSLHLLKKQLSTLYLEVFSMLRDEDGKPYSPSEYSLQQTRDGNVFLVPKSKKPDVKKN

Cc1cccc([N+](=O)[O-])c1C
not listed: [18] | [19]
inactive: all other assays above

COC(=O)c1ccc(O)cc1
not listed: [19]
inactive: all other assays above

CCCCC(CC)COC(=O)CC(C(=O)OCC(CC)CCCC)S(=O)(=O)O (configuration not stated)
active: [1] 90.7 µM | [2] 91.4 µM | [6] 77.6 µM | [8] 82.1 µM | MYC, MYC (gene 4609) 85 µM | [12] 89 µM | [14] 80.9 µM | [15] 80.9 µM | [16] 50 µM
inactive: [3] | [4] | [5] | [7] | [9] | [10] | [11] | [13] | [17]

O=[N+]([O-])C(CO)(CO)CO
not listed: [9] | [19]
inactive: all other assays above

COCCOC[C@H](CC1(C(=O)NC2CCC(C(=O)O)CC2)CCCC1)C(=O)Oc1ccc2c(c1)CCC2 (some centres not stated)
not listed: [13]
inactive: all other assays above

COc1ccc(S(=O)(=O)N2C(=O)[C@@](c3ccccc3OC)(N3C[C@H](O)C[C@H]3C(=O)N(C)C)c3cc(Cl)ccc32)c(OC)c1
active: [1] 37.2 µM | [2] 58.2 µM | [3] 13.2 µM | [4] 50 µM | [7] 15.8 µM | [8] 12.1 µM | [9] 50 µM | [10] 50 µM | MYC, MYC (gene 4609) 76.5 µM | [11] 50 µM | [12] 21.5 µM | [14] 32.4 µM | [15] 16.8 µM | [16] 20.5 µM | [17] 13.9 µM
inactive: [5] | [6]

COc1ccc2c(c1)c(CC(=O)O)c(C)n2C(=O)c1ccc(Cl)cc1
not listed: [13] | [19]
inactive: all other assays above

CC(=O)Oc1ccccc1C(=O)O
not listed: [9] | [18] | [19]
inactive: all other assays above

OC[C@@H](O)[C@@H](O)[C@H](O)[C@H](O)CO
not listed: [9] | [18] | [19]
inactive: all other assays above

O=c1[nH]cc(F)c(=O)[nH]1
active: [3] 51 µM | [7] 80.6 µM | [8] 34.5 µM | [14] 51 µM | [16] 51 µM | [17] 76 µM
not listed: [13] | [18]
inactive: all other assays above

O=C(N[C@@H](Cc1ccccc1)[C@@H](O)C(=O)N1C[C@@H](O)[C@@H](O)C1)c1cc2cc(Cl)ccc2[nH]1
active: [1] 63.4 µM | [8] 20.1 µM | [12] 50 µM
not listed: [19]
inactive: all other assays above

Cc1cc(NC(=O)C(=O)O)cc(C)c1Oc1ccc(O)c2c1CCC2
active: [5] 0.0224 µM | [16] 9.92 µM | [17] 0.00353 µM
not listed: [13] | [19]
inactive: all other assays above

Oc1ccc2c(c1)OC[C@@H](N1CCC(O)(c3ccc(F)cc3)CC1)[C@H]2O
not listed: [18] | [19]
inactive: all other assays above

FC(F)(F)C(F)(F)C(F)(F)C(F)(F)C(F)(F)C(F)(F)CCI
not listed: [13] | [18]
inactive: all other assays above
